A number with no mark means an inactive call. Inconclusive results are not listed. Entries that show only a call come without a potency. Activity calls are given as the source filed them. Unless noted, calls come from the whole dose curve; as a rule, active = well fitted curve in the direction sought with a large enough effect in the repeat runs; inconclusive = weak or mixed curves; inactive = no such curve, though single readings can be large; an effect the other way counts as inactive or inconclusive.
Tests used:
[1] = qHTS RealTime-Glo MT Cell Viability Assay in HEK293 cells - 32 hour (AID 1224868); conditions: RealTime-Glo luminescence; series mostly up to 76.8 µM; note: nearly all actives have a fitted effect of over 50% in size; note: potency is the fitted concentration of half-maximal effect
In short: (§1)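 Homogeneous bioluminescent viability format in HEK293 cells (600 cells/well). Following 5 h at 37 C/5% CO2, 23 nL compound was pintooled; the signal was measured repeatedly during 40 h incubation.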

[2] = A CellTox Green Cytotoxicity Assay to monitor cytotoxicity in HEK293 cells - 0 hour (AID 1224869); conditions: CellTox Green fluorescence; series mostly up to 76.8 µM; note: nearly all actives have a fitted effect of over 50% in size
In short: (§2)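 Homogeneous no-lysis format: HEK293 cell suspension mixed with CellTox Green reagent, seeded, incubated 5 h at 37 C/5% CO2, then dosed by pintool with compound in DMSO.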

[3] = qHTS RealTime-Glo MT Cell Viability Assay in HepG2 cells - 40 hour (AID 1224870); conditions: RealTime-Glo luminescence; series mostly up to 76.8 µM; note: nearly all actives have a fitted effect of over 50% in size; note: potency is the fitted concentration of half-maximal effect
In short: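 HepG2 cells (600/well) mixed with RealTime-Glo MT reagent, settled 5 h at 37 C/5% CO2 before compound addition. Nonlytic NanoLuc luminescence from viable-cell prosubstrate reduction read repeatedly during 40 h treatment at 37 C.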

[4] = qHTS RealTime-Glo MT Cell Viability Assay in HEK293 cells - 16 hour (AID 1224872); conditions: RealTime-Glo luminescence; series mostly up to 76.8 µM; note: nearly all actives have a fitted effect of over 50% in size; note: potency is the fitted concentration of half-maximal effect
In short: as §1

[5] = qHTS RealTime-Glo MT Cell Viability Assay in HepG2 cells - 24 hour (AID 1224867); conditions: RealTime-Glo luminescence; series mostly up to 76.8 µM; note: nearly all actives have a fitted effect of over 50% in size; note: potency is the fitted concentration of half-maximal effect
In short: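 Cell number in HepG2 cultures estimated from NanoLuc luminescence generated by metabolic reduction of a prosubstrate by living cells. The homogeneous, nonlytic format allowed repeated reads at 0, 8, 16, 24, 32 and 40 h of compound exposure.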

[6] = A CellTox Green Cytotoxicity Assay to monitor cytotoxicity in HEK293 cells - 40 hour (AID 1224871); conditions: CellTox Green fluorescence; series mostly up to 76.8 µM; note: nearly all actives have a fitted effect of over 45% in size; note: potency is the fitted concentration of half-maximal effect
In short: as §2

[7] = qHTS assay to identify small molecule antagonists of the estrogen related receptor (ERR) signaling pathway from Tox21 library (AID 1224848); conditions: ERR reporter cell line, luciferase antagonist mode, 18 h; series mostly up to 92.4 µM; note: nearly all actives have a fitted effect of over 50% in size; note: potency is the fitted concentration of half-maximal effect
In short: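 Compounds dissolved in DMSO are pin-transferred onto ERR reporter cells (2,000 per well) that have settled for 6 h at 37 C. Plates then incubate 18 h at 37 C before ONE-Glo luciferase reagent and a luminescence read 30 min later.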

[8] = qHTS assay to identify small molecule agonists of the estrogen related receptor (ERR) signaling pathway from Tox21 library (AID 1224849; calls by dose curve; note: nearly all actives have a fitted effect of over 15% in size); conditions: ERR reporter cell line, ONE-Glo luciferase, 18 h; at 92.4 µM (top of the series) unless noted
In short: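 Reporter cells (ERR, NTP source) treated with Tox21 10K compounds 18 h, 37 C. Readout: ONE-Glo luminescence, 30 min RT.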

| Structure (SMILES) | Potency [1] | Potency [2] | Potency [3] | Potency [4] | Potency [5] | Potency [6] | Potency [7] | activity change, positive = activation [8] |
| --- | --- | --- | --- | --- | --- | --- | --- | --- |
| C=CC(=O)OCC(O)COc1ccccc1 (configuration not stated) | inactive | inactive | inactive | inactive |  |  |  |  |
| C[C@@]12C(=O)OC(=O)[C@]1(C)C1CCC2O1 | 6.01 µM (active) | inactive | 1.69 µM (active) | 5.35 µM (active) | 4.77 µM (active) | inactive |  |  |
| Clc1ccc(C(Cn2ccnc2)OCc2ccsc2Cl)c(Cl)c1 (configuration not stated) | 19 µM (active) | inactive |  | 15.1 µM (active) |  |  | 18.8 µM (active) | -53.5% [at 42.5 µM] |
| Clc1ccccc1CN1CCc2sccc2C1 |  | inactive | inactive |  | inactive | inactive |  |  |
| CC(C)(C)c1cc(/C=C2\SC(=N)NC2=O)cc(C(C)(C)C)c1O | 49 µM (active) | inactive |  | 43.6 µM (active) |  |  | 48.6 µM (active) | -57.9% |
| CCCN(CCc1cccs1)[C@H]1CCc2c(O)cccc2C1 | 19 µM (active) | inactive | inactive | 15.1 µM (active) | inactive | 23.9 µM (active) |  | -19.8% [at 42.5 µM] |
| CCCCN(CCCC)CCC(O)c1cc2c(Cl)cc(Cl)cc2c2cc(C(F)(F)F)ccc12 (configuration not stated) | inactive | inactive |  | inactive |  | inactive |  |  |
| O=C1Nc2ccc(Cl)cc2[C@@](C#CC2CC2)(C(F)(F)F)O1 | 23.9 µM (active) | inactive | inactive | 21.3 µM (active) |  |  |  |  |
| COC(=O)NCCC[Si](OC)(OC)OC | inactive | inactive | inactive | inactive |  | inactive | inactive | -7.77% |
| COc1cc(C=C2CCC/C(=C\c3ccc(O)c(OC)c3)C2=O)ccc1O | 23.9 µM (active) | inactive | 23.9 µM (active) | 21.3 µM (active) |  |  | 8.41 µM (active) | -63.1% [at 42.5 µM] |
| CC(=O)OC(OC(C)=O)c1ccc([N+](=O)[O-])o1 | 44.4 µM (active) | inactive |  | 44.4 µM (active) |  | 49.8 µM (active) |  | -81.4% |
